Screening data from PubChem.
Only some compounds are listed: those with a hit (about 2.2% of all), similar ones and a draw of the others.
MEKK2mut PB1 HTS – MEK5 binding signal on mutant MEKK2 PB1, primary screen, biochemical, multiplex bead flow cytometry, Alexa488-MEK5; Alexa488-MEK5 binding to MEKK2 mutant; percent response, % at 10 µM; 290,000 tested, 0.35% active; in the data active = percent response above about 24%, passing the limit was not always enough
MEKK2 WT-MEK5 – modulators of MEK5 binding to wildtype MEKK2, primary screen, biochemical, multiplex bead flow cytometry, Alexa488-MEK5; Mitogen-activated protein kinase kinase kinase 2 (Homo sapiens), Q9Y2U5; Alexa488-MEK5 binding to MEKK2 WT; actives lie on both sides; binding response (% of control), % at 10 µM; 290,000 tested, 1.1% active; AID 1531, 2009; in the data active = binding response below about 67% or above about 130%
MEKK3 PB1 HTS – modulators of MEKK3-MEK5 PB1 binding, primary screen, biochemical, wildtype MEKK3, multiplex bead flow cytometry, Alexa488-MEK5; Mitogen-activated protein kinase kinase kinase 3 (Homo sapiens), Q99759; bead-based flow cytometry, Alexa488-MEK5 binding to MEKK3; actives lie on both sides; 0 = blocked by unlabeled MEK5, 100 = vehicle; binding response (% of control), % at 10 µM; 290,000 tested, 1.4% active;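 active = binding response more than 3 SD above or below the average of its plate-row segment, actives on both sides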;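 note: Alexa488 bead fluorescence after subtracting the streptavidin-only scavenger bead signal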
VLA-4 inh – inhibition in human VLA-4 binding assay, primary screen, VLA-4 allosteric modulator project, MLPCN library, flow cytometry, VLA-4 expressing cells; inhibition, % (about 7 µM as worked out from the volumes in the protocol); ligand binding flow cytometry; Integrin alpha-4 (Homo sapiens), P13612; 330,000 tested, 0.2% active; AID 2557, 2010; in the data active = inhibition above about 50%
Target sequence (P13612 whole entry, looked up): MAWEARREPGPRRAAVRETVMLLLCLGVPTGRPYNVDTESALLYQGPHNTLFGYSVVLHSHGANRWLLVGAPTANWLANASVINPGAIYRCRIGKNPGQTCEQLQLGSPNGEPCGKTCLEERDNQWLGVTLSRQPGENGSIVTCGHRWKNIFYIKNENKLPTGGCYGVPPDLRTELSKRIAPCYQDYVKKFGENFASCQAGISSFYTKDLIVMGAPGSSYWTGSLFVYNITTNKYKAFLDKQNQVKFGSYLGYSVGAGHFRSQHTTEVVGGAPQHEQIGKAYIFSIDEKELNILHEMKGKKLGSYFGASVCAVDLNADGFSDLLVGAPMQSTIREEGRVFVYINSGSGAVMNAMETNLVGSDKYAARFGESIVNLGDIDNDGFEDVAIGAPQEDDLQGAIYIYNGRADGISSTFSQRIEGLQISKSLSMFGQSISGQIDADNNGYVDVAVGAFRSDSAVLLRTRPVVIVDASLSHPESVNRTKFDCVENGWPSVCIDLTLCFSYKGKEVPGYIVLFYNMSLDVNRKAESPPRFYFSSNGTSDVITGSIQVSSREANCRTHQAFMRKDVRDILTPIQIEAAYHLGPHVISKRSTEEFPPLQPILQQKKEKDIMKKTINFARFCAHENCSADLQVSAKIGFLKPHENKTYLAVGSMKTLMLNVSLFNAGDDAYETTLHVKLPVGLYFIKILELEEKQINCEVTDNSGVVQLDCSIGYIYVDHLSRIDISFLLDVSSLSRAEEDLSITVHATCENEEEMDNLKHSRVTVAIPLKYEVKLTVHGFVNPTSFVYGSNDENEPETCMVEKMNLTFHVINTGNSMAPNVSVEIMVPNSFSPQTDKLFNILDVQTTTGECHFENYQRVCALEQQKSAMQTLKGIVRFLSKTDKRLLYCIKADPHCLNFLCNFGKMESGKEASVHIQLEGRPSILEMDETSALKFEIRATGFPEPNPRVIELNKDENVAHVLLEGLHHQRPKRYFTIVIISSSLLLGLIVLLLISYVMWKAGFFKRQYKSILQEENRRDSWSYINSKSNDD
MEKK2wt confirm – modulators of MEK5 binding to wildtype MEKK2, confirmation, biochemical, single concentration, multiplex bead flow cytometry | 5,900 tested, 2.4% active | Alexa488-MEK5 binding to MEKK2 WT; actives lie on both sides | shares compounds with MEKK3 PB1 HTS | binding response (% of control), % at 10 µM | AID 1892, 2009; in the data active = binding response below about 16% or above about 210%; inactive = in between
MEKK2mut confirm – mutant MEKK2 PB1-MEK5 binding signal retest – biochemical, single concentration, multiplex bead flow cytometry, confirmation; shares compounds with MEKK3 PB1 HTS; Alexa488-MEK5 binding to MEKK2 mutant; percent response, % at 10 µM; 5,900 tested, 2% active; AID 1893, 2009; in the data active = percent response mostly above about 71%, no sharp cut-off; inactive = mostly below about 38%;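 note: higher means compound restores mutant binding toward wildtype level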
MEKK3-MEK5 inh – MEKK3 wild-type PB1 binding to MEK5, inhibitors, confirmation, biochemical, bead multiplex flow cytometry, single concentration, wildtype; shares compounds with MEKK3 PB1 HTS; Alexa488-MEK5 binding to MEKK3; active compounds read low; binding response (% of control), % at 10 µM; 5,900 tested, 1.8% active;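 active = binding response below 72% of control, or above a set upper limit, though filed actives all read lower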;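 note: lower values mean stronger disruption of MEK5 binding to MEKK3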
Large screens that a line does not name were inactive (follow-up assays come after a bar, where shown); [ ] = another dose, or the depositor's remark.

COc1ccc(NC(=O)CN(C)C(=O)c2cc(C)on2)cc1	none (no result: MEKK2mut PB1 HTS, MEKK2 WT-MEK5, MEKK3 PB1 HTS)
Cc1c(/C=N\NC(=O)C2COc3ccccc3O2)c2ccccc2n1C (centres undefined)	MEKK2 WT-MEK5 26[inhibitor] | MEKK2wt confirm inactive | MEKK2mut confirm inactive | MEKK3-MEK5 inh inactive
Cc1cccc(N(C)S(=O)(=O)c2c(C)noc2C)c1	none
CCCCCCc1cc2cc(S(=O)(=O)c3ccc(F)cc3)c(=O)oc2cc1O	MEKK3 PB1 HTS 138 | MEKK2wt confirm inactive | MEKK2mut confirm inactive | MEKK3-MEK5 inh inactive
COc1ccc(-c2noc(N3CCC(C(=O)NCCCN4CCCCC4)CC3)n2)cc1	none
COc1ccccc1C(=O)Nc1ccccc1SC(=O)c1ccccc1OC	none
C=C(C)COc1ccc(-c2n[nH]c(C)c2-c2ccc(OC)cc2)c(O)c1	none
Cc1ccc(-n2cc(CNCCCn3cccn3)c(-c3cccc(C)c3)n2)cc1	MEKK2 WT-MEK5 138 | MEKK2wt confirm inactive | MEKK2mut confirm inactive | MEKK3-MEK5 inh inactive
COc1ccc(C2CC2/C(C)=N/OC(=O)c2cccs2)cc1 (centres undefined)	none
Cc1ccc(-c2nn(-c3ccccc3)cc2CO)cc1	none
Cc1ccc2c(CC(=O)OCc3nc(N)nc(Nc4ccccc4C)n3)coc2c1	none
CC(=O)Nc1ccc2c(c1)NC(=O)CC2	none
CC1Sc2ccc(S(=O)(=O)CCC(=O)NCc3ccc(Cl)cc3)cc2NC1=O (centres undefined)	none
COc1cc(/C=N/n2cnnc2)ccc1OC(=O)c1ccncc1	MEKK3 PB1 HTS 56[inhibitor] | MEKK2wt confirm inactive | MEKK2mut confirm inactive | MEKK3-MEK5 inh inactive
COc1ccc2[nH]c3c(C)c4ccncc4c(C)c3c2c1	MEKK2mut PB1 HTS 53, MEKK2 WT-MEK5 177 | MEKK2wt confirm 243 | MEKK2mut confirm 88 | MEKK3-MEK5 inh inactive
O=C(N/N=C/c1ccc(OCc2ccccc2)cc1)c1cc[n+](Cc2ccccc2)cc1	MEKK2 WT-MEK5 153 | MEKK2wt confirm inactive | MEKK2mut confirm inactive | MEKK3-MEK5 inh inactive
C=CCn1c(SCC(=O)Nc2ccc3c(c2)CCC3)nc2ccccc2c1=O	none
CCOCC(=O)Nc1ccc(C)c(Cl)c1	MEKK3 PB1 HTS 77[inhibitor] | MEKK2wt confirm inactive | MEKK2mut confirm inactive | MEKK3-MEK5 inh inactive
CCOc1ccc(N(CC(=O)Nc2cccc(Cl)c2)S(=O)(=O)c2c(C)noc2C)cc1	MEKK2 WT-MEK5 155 | MEKK2wt confirm inactive | MEKK2mut confirm inactive | MEKK3-MEK5 inh inactive
CC(C)NC(=O)C(=O)NNC(=O)C12CC3CC(CC(C3)C1)C2	MEKK2mut PB1 HTS 24 | MEKK2wt confirm inactive | MEKK2mut confirm inactive | MEKK3-MEK5 inh inactive
Cc1ccc(CNC(=O)CCNS(=O)(=O)c2cccc3nsnc23)cc1	none
Cc1ccc2cc(CN(Cc3ccco3)C(=O)NC3CCCCC3)c(=O)[nH]c2c1C	MEKK3 PB1 HTS 64[inhibitor] | MEKK2wt confirm inactive | MEKK2mut confirm inactive | MEKK3-MEK5 inh inactive
Nn1c(SCC(=O)NC2CCS(=O)(=O)C2)nnc1-c1ccco1 (centres undefined)	none (no result: MEKK2mut PB1 HTS, MEKK2 WT-MEK5, MEKK3 PB1 HTS)
CCCCCCc1cc2cc(-c3nnc(-c4ccccc4O)o3)c(=O)oc2cc1O	MEKK2 WT-MEK5 71[inhibitor] | MEKK2wt confirm inactive | MEKK2mut confirm inactive | MEKK3-MEK5 inh inactive
CC1CC(C)CN(C(=O)C2CCC(CNS(=O)(=O)c3ccccc3)CC2)C1 (centres undefined)	none
Cc1[nH]c2ccc(F)cc2c1CCNC(=O)C1CCCCC1C(=O)OCC(F)(F)F (centres undefined)	MEKK3 PB1 HTS 153 | MEKK2wt confirm inactive | MEKK2mut confirm inactive | MEKK3-MEK5 inh inactive
CC1CCN(C(=O)Cn2c(=O)oc3ccccc32)CC1	none
Cc1cc2cc(CN(CCN3CCOCC3)C(=O)Nc3ccccc3F)c(=O)[nH]c2cc1C	none
CCN(CC)CCN(C(=O)c1ccc(Br)s1)c1nc2cc3c(cc2s1)OCO3	none
